# ChEMBL document CHEMBL1961873, “Compounds: GSK PKIS; Assays: Nanosyn kinase panel” (2012)
# Target: Serine/threonine-protein kinase PAK 5 (Homo sapiens) (UniProt Q9P286)
# Conditions: at 1 µM
# Sequence of Serine/threonine-protein kinase PAK 5 (Homo sapiens) (Q9P286 whole entry, looked up): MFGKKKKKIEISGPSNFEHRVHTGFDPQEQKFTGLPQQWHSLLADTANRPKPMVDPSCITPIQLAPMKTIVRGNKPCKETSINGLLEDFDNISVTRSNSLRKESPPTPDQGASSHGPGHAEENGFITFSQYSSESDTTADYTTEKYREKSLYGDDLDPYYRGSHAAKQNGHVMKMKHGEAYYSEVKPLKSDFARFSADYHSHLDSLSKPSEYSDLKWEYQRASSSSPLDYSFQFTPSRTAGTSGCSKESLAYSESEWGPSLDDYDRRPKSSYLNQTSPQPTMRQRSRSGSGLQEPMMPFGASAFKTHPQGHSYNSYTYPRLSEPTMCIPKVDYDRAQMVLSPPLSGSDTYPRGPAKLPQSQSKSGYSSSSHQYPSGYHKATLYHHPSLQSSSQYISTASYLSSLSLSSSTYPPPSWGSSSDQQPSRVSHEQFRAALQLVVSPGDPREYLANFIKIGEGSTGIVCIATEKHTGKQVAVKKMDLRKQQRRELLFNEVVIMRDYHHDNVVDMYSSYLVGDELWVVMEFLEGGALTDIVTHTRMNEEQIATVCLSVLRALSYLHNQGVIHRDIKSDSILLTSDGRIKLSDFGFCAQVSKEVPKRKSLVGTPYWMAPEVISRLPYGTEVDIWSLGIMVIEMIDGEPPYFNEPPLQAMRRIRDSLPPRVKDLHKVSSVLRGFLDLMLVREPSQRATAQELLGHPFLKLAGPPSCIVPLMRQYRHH
row,SMILES,inhibition [%]
1,COc1cccc(/C=N/Nc2ncnc3c2cnn3-c2cccc(OC)c2)c1,-2.49
2,COc1ccc2ncn(-c3cc(O[C@H](C)c4ccccc4Cl)c(C(N)=O)s3)c2c1,3.63
3,O=C(Nc1n[nH]c2cc(-c3cc(F)ccc3F)ccc12)C1CC1,-2.05
4,COc1ccc(-c2ccc3c(NC(=O)C4CC4)n[nH]c3n2)cc1,-4.91
5,Clc1ccc(CNc2nccc(-c3cnn4ncccc34)n2)cc1,2.06
6,CN(C)CCOc1ccc(-c2cc(-c3ccc4c(c3)CCC4=NO)c(-c3ccncc3)o2)cc1,-0.63
7,COc1cc(N2CCN(C(C)C)CC2)ccc1Nc1nc(Nc2ccc(F)cc2C(=O)NC[C@@H](O)CO)c2cc[nH]c2n1,-2.48
8,Cc1ccc(C(=O)NC(C)C)cc1-c1ccc(C(=O)NCC2CC2)cc1,-2.22
9,O=C(Nc1ccc(Oc2ccc3[nH]c(NC(=O)c4ccccc4)nc3c2)cc1)Nc1cc(C(F)(F)F)ccc1F,4.86
10,Cc1ccc(C(=O)NC2CCC2)cc1-c1ccc(C(=O)NCC2CC2)cc1,-2.79
11,O=C1Nc2ccc(I)cc2C1=Cc1cc(Br)c(O)c(Br)c1,10.2
12,COc1cc(C)c(N(C)C(=O)CN(C)C)cc1Nc1nc(Nc2cccc(F)c2C(N)=O)c2cc[nH]c2n1,1.84
13,NS(=O)(=O)c1ccc(N/N=C2\C(=O)Nc3ccc(-c4cnco4)cc32)cc1,-0.09
14,CS(=O)(=O)CCNCc1ccc(-c2ccc3ncnc(Nc4ccc(OCc5ccccc5)c(Br)c4)c3c2)o1,0.13
15,COc1cccc(-n2cnc3c(N/N=C/c4ccncc4)ncnc32)c1,10.8
16,Cc1ccc(NC(=O)c2ccoc2)cc1-c1ccc(C(=O)NCC2CC2)cc1,2.58
17,COc1ccc2cc(-c3c(-c4ccncc4)nc(-c4ccc([S+](C)[O-])cc4C)n3C)ccc2c1 (centres undefined),6.4

row,SMILES,inhibition [%]
1,CCS(=O)(=O)c1ccc(OC)c(Nc2ncc(-c3cccc(-c4ccccc4F)c3)o2)c1,2.9
2,Fc1ccc(-c2ncn(C3CCNCC3)c2-c2ccnc(Oc3ccc(F)c(F)c3)n2)cc1,0.29
3,COc1ccc2cc(-c3c(-c4ccncc4)nc(-c4ccc(S(C)(=O)=O)cc4C)n3C)ccc2c1,3.62
4,O=C1NC(=O)C(c2cccc(Cl)c2)=C1Nc1ccc(Cl)c(C(=O)O)c1,0.5
5,CN(C)c1ccc2c(c1)/C(=C/Nc1ccc(S(N)(=O)=O)cc1)C(=O)N2,-4.48
6,CN(c1ccc(NC(=O)Nc2c(Cl)cccc2Cl)cc1)c1ccnc(Nc2cccc(CS(C)(=O)=O)c2)n1,11.9
7,COc1ccc(C2=C(N3CCc4ccccc43)C(=O)NC2=O)cc1,2.28
8,NS(=O)(=O)c1ccc(Nc2cc(-c3ccc(O)c(F)c3)n[nH]2)cc1,-2.39
9,COc1cc2ncn(-c3cc(OCCc4ccccc4)c(C(N)=O)s3)c2cc1OC,-5.75
10,CN1CCN(CCCNc2nc3ccc(Oc4ccc(NC(=O)Nc5cc(C(F)(F)F)ccc5F)cc4)cc3[nH]2)CC1,8.65
11,CCc1ccc(Oc2nccc(-c3c(-c4ccc(F)cc4)ncn3C3CCNCC3)n2)cc1,9.57
12,CCS(=O)(=O)c1ccc(OC)c(Nc2ncc(-c3ccccc3Cl)o2)c1,17.3
13,c1ccc(-c2n[nH]cc2-c2ccnc(-c3ccc(OCCN4CCOCC4)cc3)c2)nc1,4.04
14,COc1cc(Nc2ncc3c(C)nc(-c4cccc(Oc5ccccc5)c4)n3n2)cc(OC)c1OC,4.51
15,CNC(=O)c1cncc(/C=C/c2c(C)cccc2C)c1,2.41
16,COc1cc(Nc2ncc3c(C)nc(-c4cccc(C(F)(F)F)c4)n3n2)cc(OC)c1OC,15.9
17,CCN(CC)Cc1ccc(Nc2nccc(-c3cnn4ncccc34)n2)cc1,5.43
